Shown are actives, neighbours in structure and some others; about 19% of the full set was active somewhere.
IL-1B inflam inh: blocks inflammasome-driven IL-1 beta release; THP-1 LPS/ATP IL-1B secretion, AlphaLISA, 16 h; hits give low values; activity change, % at 57.5 µM; actives 4.7% (n = 360,000); in the data active means activity change below about -50%; inconclusive means mostly about -30% to -49%; further: on the % scale 0 is the no-effect control and ±100 the full control effect
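Secreted IL-1B measured by AlphaLISA bead assay after 16 h compound exposure of THP-1 cells; compounds (final up to 57.5 uM) added 1 h before LPS (250 ng/mL) and ATP (1.25 mM) stimulation; lower signal means less secretion.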
S-ASM inh: human S-ASM enzyme inhibition; actives 0.006% (n = 340,000); Potency, µM (highest dose often 57.5 µM), for the others: at the top dose activity change, negative = inhibition, actives largely listed as inhibitors; placental ASM, HMU-PC fluorogenic substrate, 60 min; P17405; AID 504937; further: potency means the concentration at half of the fitted maximal effect
Target sequence (P17405 47-631 limits assumed): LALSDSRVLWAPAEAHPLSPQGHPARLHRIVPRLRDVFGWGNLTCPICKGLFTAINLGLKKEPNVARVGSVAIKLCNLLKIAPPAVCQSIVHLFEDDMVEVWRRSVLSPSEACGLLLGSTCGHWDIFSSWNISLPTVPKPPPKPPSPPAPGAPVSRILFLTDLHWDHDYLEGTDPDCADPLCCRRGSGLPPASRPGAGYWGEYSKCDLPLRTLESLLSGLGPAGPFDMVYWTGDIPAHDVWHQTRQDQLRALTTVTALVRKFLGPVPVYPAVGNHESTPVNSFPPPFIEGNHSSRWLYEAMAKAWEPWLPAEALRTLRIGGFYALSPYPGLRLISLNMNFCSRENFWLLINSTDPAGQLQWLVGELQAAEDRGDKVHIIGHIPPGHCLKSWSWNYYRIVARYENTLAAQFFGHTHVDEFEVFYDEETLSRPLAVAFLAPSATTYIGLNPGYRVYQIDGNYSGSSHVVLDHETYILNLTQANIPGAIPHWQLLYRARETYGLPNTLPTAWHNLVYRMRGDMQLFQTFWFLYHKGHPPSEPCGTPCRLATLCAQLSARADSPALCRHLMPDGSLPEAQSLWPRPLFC
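qHTS format. ASM enzyme prepared from human placenta hydrolyses the fluorogenic substrate HMU-PC0 (9 uM final) over 60 min at 37 °C after a 10 min compound preincubation.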
TDP1 cell CPT: growth inhibition of DT40 Tdp1-/-;hTDP1 cells with camptothecin (screen for TDP1 inhibitors); chicken DT40 Tdp1-/-;hTDP1 cells + 20 nM CPT, ATP luminescence, 48 h; Potency, µM (titrated, usually from 46.2 µM), for inactives: top-dose activity change, negative = growth inhibition, hits mostly inhibitors; actives 12% (n = 420,000); further: potency means the concentration at half of the fitted maximal effect; on the % scale 0 is the no-effect control and ±100 the full control effect; nearly all actives have a fitted effect of over 55% in size
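Cell growth measured by CellTiter-Glo luminescence after a minimum 48 h, 37 C compound exposure with 20 nM CPT in Tdp1-knockout DT40 cells stably expressing hTDP1, seeded 400/well; qHTS titration format.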
TGFb SMAD3 inh: inhibitors of TGF-b signaling; HepG2 CAGA-GFP TGF-b/SMAD3 reporter, GFP fluorescence, 18 h; TGF-beta stimulated, 500 pg/mL final; Potency, µM (titrated, usually from 46.1 µM), without a hit: at the top dose activity, negative = inhibition, usual class: inhibitors; actives 1.2% (n = 410,000); AID 588855; further: potency means the concentration at half of the fitted maximal effect; on the % scale 0 is the no-effect control and ±100 the full control effect; nearly all actives have a fitted effect of over 65% in size
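Smad-responsive CAGA-GFP expression was quantified in HEPG2 cells exposed to compounds and 500 pg/mL final TGF-beta for 18 h at 37 degrees C; unstimulated wells defined full inhibition.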
HepG2 tox: counter-screen for TGF-b inhibitors: cytotoxicity in HepG2 cells | HepG2 CAGA-GFP viability, ATP luminescence, 18 h | AID 588856 | actives 0.76% (n = 410,000) | Potency, µM (doses to about 46.1 µM), for the others: at the top dose activity change, negative = cytotoxicity, actives largely listed as cytotoxic; further: potency means the concentration at half of the fitted maximal effect
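HepG2 CAGA-GFP cells (1000/well, DMEM with 1% FBS) received compound, then TGF-beta at 500 pg/mL final, and were incubated 18 hours at 37 degrees C. Viability was read by CellTiter-Glo luminescence. Media-only wells were set as complete cell-killing and DMSO as no toxicity.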
DT40 TDP1 no CPT: qHTS for Inhibitors of human tyrosyl-DNA phosphodiesterase 1 (TDP1): qHTS in cells in absence of CPT | DT40 Tdp1-/- hTDP1 cells, no CPT, ATP luminescence, 48 h | Potency, µM (highest dose often 46.2 µM), for the others: top-dose activity change, negative = growth inhibition, hits mostly inhibitors | actives 15% (n = 420,000); further: potency means the concentration at half of the fitted maximal effect; on the % scale 0 is the no-effect control and ±100 the full control effect; nearly all actives have a fitted effect of over 55% in size
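Luminescent ATP content (CellTiter-Glo) served as the growth readout. Knockout chicken DT40 cells expressing human TDP1 were exposed to compounds without camptothecin for a minimum 48 hr at 37 °C.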
The depositor's hits bear a star; ? = inconclusive; . = no result given; ! = repeats disagree. Unless noted, the call rests on the fitted dose curve; in most records, active means well fitted curve in the direction sought with a large enough effect; inconclusive means small, poorly fitted or top-dose-only effect, or another doubt; inactive means no such curve, though single readings can be large; an effect the other way counts as inactive or inconclusive.

SMILES	IL-1B inflam inh	S-ASM inh	TDP1 cell CPT	TGFb SMAD3 inh	HepG2 tox	DT40 TDP1 no CPT
O=C(N/N=C/c1cccc(OC(=O)c2cccc(Br)c2)c1)c1cccnc1	-8	-7%	1%	-2%	9%	-3%
Cn1ccc2cc(-c3csc(N4CCC(C(N)=O)CC4)n3)ccc21	.	0%	.	3%	-26%	.
Nc1nc2cc(S(=O)(=O)N3CCOCC3)ccc2o1	-3	0%	23µM*	18%	17%	?
CCCC(=O)Nc1nc2ccc(S(=O)(=O)N3CCCCC3)cc2s1	30	-3%	1.3µM*	-33%	-8%	1.3µM*
O=C(Nc1nnc(-c2ccco2)o1)c1ccc([N+](=O)[O-])s1	1	-2%	8.2µM*	?	-56%	9.2µM*
CCC(=O)Nc1ccc(-n2nnnc2SCC(=O)NNC(=O)c2ccco2)cc1	2	2%	-2%	2%	0%	26%
c1csc(-c2csc3nc(CN4CCOCC4)nc(NCc4ccc5c(c4)OCO5)c23)c1	-26	-1%	23µM*	-17%	-37%	?
CC(=O)N1CCN(c2nc(C)nc3sc4c(c23)CCC(C)C4)CC1 (stereo unspecified)	-20	1%	-20%	-25%	-25%	-22%
C=CCN(C(=O)Cn1nc(C)n2c(cc3cc(C)ccc32)c1=O)c1ccccc1	-20	-12%	?	-3%	-24%	?
Cn1cc(S(C)=O)c(=O)c2ccc(F)cc21 (stereo unspecified)	.	.	0%	.	.	-1%
C/C(=N\NC(=O)c1ccccc1F)c1cccc(NC(=O)c2ccc(C)cc2)c1	-4	-6%	?	2%	6%	16µM*
COC(=O)Nc1nc2ccc(S(=O)c3ccccc3)cc2[nH]1 (stereo unspecified)	.	.	?	.	.	8.4µM*
CCCOC(=O)C1NC(=O)N2C(C(=O)OCCC)C(C)(C)S[C@H]12 (stereo partly specified)	-2	-6%	3%	?	-6%	-2%
Cc1cccc(N2CCN(Cc3nnc(-c4ccc5c(c4)OCO5)o3)CC2)c1C	.	.	-4%	6%	3%	-3%
Cc1cccc(/C=N/NC(=O)c2c(-c3ccccc3)noc2C)c1O	135	-8%	18µM*	?	-2%	2.9µM*
CC(C)C[C@H]1COc2cc(N3CCN(Cc4ccccc4F)CC3)ccc2S(=O)(=O)N1	14	.	?	.	.	?
CC1(C)Oc2ccccc2OC1(O)c1ccc2ccccc2n1 (stereo unspecified)	5	-4%	?	?	-22%	18µM*
COc1ccccc1N1CCN(CC(=O)Nc2cc(F)ccc2C)CC1	?	0%	?	-9%	-20%	?
CCCn1c(SCc2nc(-c3ccc(OC)cc3OC)no2)nnc1-c1ccc(Cl)cc1	.	.	21µM*	?	-2%	26µM*
O=C(CCc1ccccc1Cl)Nc1cc(S(=O)(=O)N2CCOCC2)ccc1N1CCCC1	-13	0%	15µM*	0%	-8%	18µM*
CCCC(=O)Nc1ccc(C(N)=O)cc1	10	-4%	28%	0%	-36%	-14%
O=C(c1ccc(Br)cc1)C(CN1CCOCC1)c1ccccc1 (stereo unspecified)	-98*	6%	1.3µM*	11µM*	-95%	2.1µM*
COc1ccc(-c2cc(C(=O)N3CCCCC3C)no2)cc1OC (stereo unspecified)	.	.	-3%	.	-19%	-17%
Cc1cccc(N2C(=O)N(CC(=O)C(C)(C)C)c3ccccc3S2(=O)=O)c1C	.	.	15µM*	-15%	-27%	13µM*
CCCn1c(=O)c2sccc2n2c(CCCC(=O)N3CCN(c4ccccc4)CC3)nnc12	.	.	?	?	4%	16µM*
SMILES	IL-1B inflam inh	S-ASM inh	TDP1 cell CPT	TGFb SMAD3 inh	HepG2 tox	DT40 TDP1 no CPT
CCOc1ccc(CN2CCc3nc(N4CCN(c5ncccn5)CC4)ncc3C2)cc1OC	.	.	21µM*	?	-11%	?
O=c1c2ccccc2nc(COc2ccccc2)n1/N=C/c1c[nH]c2ccccc12	8	5%	?	2%	1%	16µM*
NC(=O)c1cc(-c2ccccc2)sc1NC(=O)CN1CCCCC1	-51*	-1%	21µM*	?	-26%	23µM*
O=C1N[C@H](Cc2ccccc2)COC(=O)[C@H](Cc2ccc(F)cc2)CC/C=C/C[C@@H]1CC(=O)N(CCO)Cc1ccccc1	-55*	-15%	10µM*	?	-24%	?
COc1ccc(NC(=O)c2oc3ccccc3c2NC(=O)c2cc(=O)c3ccccc3o2)cc1	.	.	?	6%	-20%	?
Cc1cc(N/N=C/c2ccc(O)cc2O)nc(-c2ccccc2O)n1	-77*	.	?	?	-41%	?
Cc1cc(C)c(OCCCNCc2ccccc2)c(Br)c1	-72*	-2%	18µM*	?	-120%	23µM*
CCOc1ccccc1CNc1nc2ccccc2n1C	-17	-1%	-31%	-2%	0%	?
CC#CCN1c2ccccc2[C@]23C[C@@H](C(=O)OC)N(C(=O)c4cc(C)oc4C)C2=NC(C(=O)OC)=C(C(=O)OC)[C@H]13	-21	0%	-1%	-1%	-11%	?
CCOc1ccc(S(=O)(=O)N2CCC(C(=O)N3CCN(Cc4ccccc4)CC3)CC2)cc1	-11	-2%	?	?	-1%	?
COc1ccc(OCC(=O)Nc2ccc(S(=O)(=O)N3CCCCC3)cc2)cc1	7	-4%	-13%	0%	10%	-15%
CC1CC=CC2C1C(=O)N(Cc1ccccc1)C2c1ccc(F)c(Br)c1 (stereo unspecified)	.	.	.	?	-83%	.
Nc1cc(=O)[nH]c(SCC(=O)Nc2ccc(N3CCOCC3)cc2)n1	-19	4%	8%	3%	-5%	0%
CCOC(=O)c1sc(NC(=O)CCSC)nc1C	-10	-1%	?	-3%	-5%	?
Cc1cc(=O)c2c(o1)C(=O)c1occc1C2=O	0	-1%	18µM*	?	-32%	15µM*
CCC(C)NC(=O)CSc1n[nH]c(-c2cc(Cl)ccc2OC)n1 (stereo unspecified)	8	-1%	-8%	?	-19%	?
O=C(CCn1c(=O)c2cccn2c2cccnc21)NCc1cccc(Br)c1	.	.	?	1%	-2%	?
CCCOC(=O)C1=C(C)N(C)C(=O)NC1c1cc2c(cc1[N+](=O)[O-])OCO2 (stereo unspecified)	6	11%	?	-15%	-21%	?

Assay outcomes (PubChem)
